SW480 rerep: inducers of DNA re-replication in SW480 colon cancer cells; AID 624297; Potency, µM (doses to about 46.1 µM), for inactives: top-dose re-replication activation, usual class: activators; 340,000 tested, 1.8% active; SW480 DNA re-replication, Hoechst DNA content imaging, 48 h; also: potency is read from the fitted curve at half-maximal effect; % of control where 0% means no effect; nearly all actives have a fitted effect of over 55% in size
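Hoechst fluorescence of nuclei (405 nm excitation, 500-530 nm emission) measured by plate-scanning imager after 48 hr compound exposure at 37 C; re-replication scored as increased number of nuclei with elevated intensity.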
Vif-APOBEC3F blk: blocks the Vif interaction with APOBEC3F. Potency, µM (highest dose often 46.1 µM), for the others: at the highest dose activity, negative = active. HeLa A3F-eYFP + Vif (tagged APOBEC3F with the HIV-1 protein that degrades it), YFP fluorescence increase. 390,000 tested, 0.2% active. AID 602313; also: potency is read from the fitted curve at half-maximal effect; % of control where 0% means no effect; nearly all actives have a fitted effect of over 65% in size
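Fluorescence increase (Ex 488/Em 500-530) after overnight compound treatment at 37 deg C flags inhibition of Vif-driven A3F-eYFP loss in stable HeLa A3F-eYFP/Vif cells seeded overnight beforehand.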
Giardia kill: kills Giardia lamblia | Giardia lamblia trophozoite viability | AID 540267 | activity change, % at 7.66 µM, hits read low | 340,000 tested, 0.15% active; in the data active = activity change below about -80%; inconclusive = between about -30% and that limit;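 also: parasites exposed to compound for two days anaerobically before the ATP read; % is scaled to controls: 0 for no effect and ±100 for the full control effect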
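Luminescent ATP signal served as the viability read-out, measured 15-30 min after adding ATP detection reagent to trophozoites that had been incubated with compounds for 48 hrs at 37 deg C anaerobically at 100 cells/well.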
MCF10A rerep: inducers of DNA re-replication in MCF 10A breast cells; MCF 10A DNA re-replication, Hoechst nuclear intensity, 48 h; Potency, µM (titrated, usually from 46.1 µM), for the others: at the highest dose activity, positive = re-replication, most hits filed as activators; 350,000 tested, 2.9% active; also: potency is read from the fitted curve at half-maximal effect; % of control where 0% means no effect; nearly all actives have a fitted effect of over 50% in size
Vif-A3G inh: Vif-A3G binding inhibition; HeLa A3G-eYFP + Vif (tagged APOBEC3G with the HIV-1 protein that degrades it), YFP fluorescence, overnight; Potency, µM (titrated, usually from 46.1 µM), without a hit: at the top dose activity, negative = active, most hits filed as inhibitors; 410,000 tested, 0.076% active; Q9HC16; AID 602310; also: potency is read from the fitted curve at half-maximal effect; % is scaled to controls: 0 for no effect and ±100 for the full control effect; nearly all actives have a fitted effect of over 60% in size
Target sequence (Q9HC16 whole entry, looked up): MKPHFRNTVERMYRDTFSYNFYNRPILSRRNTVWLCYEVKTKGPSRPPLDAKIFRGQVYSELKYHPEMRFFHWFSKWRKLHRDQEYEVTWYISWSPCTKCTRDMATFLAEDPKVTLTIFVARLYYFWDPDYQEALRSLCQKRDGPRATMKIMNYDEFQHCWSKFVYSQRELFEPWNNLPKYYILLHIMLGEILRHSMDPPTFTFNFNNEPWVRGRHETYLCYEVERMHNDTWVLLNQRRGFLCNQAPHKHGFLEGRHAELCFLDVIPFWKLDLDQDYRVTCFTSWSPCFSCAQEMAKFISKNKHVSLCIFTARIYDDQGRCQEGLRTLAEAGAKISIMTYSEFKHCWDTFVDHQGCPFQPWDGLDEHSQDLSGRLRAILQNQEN
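HeLa cells stably expressing Vif and C-terminally eYFP-tagged A3G, seeded overnight at 37 deg C, then exposed to compound by pintool overnight at 37 deg C. Rise in yellow fluorescence (Ex 488/Em 500-530, Acumen) marks blocked Vif-driven A3G degradation.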
IL1B secr inh: inhibitors of inflammasome signaling (IL-1 beta secretion) | activity change, % at 57.5 µM | 360,000 tested, 4.7% active | THP-1 LPS/ATP IL-1B secretion, AlphaLISA, 16 h; stronger effect = lower value; in the data active = activity change below about -50%; inconclusive = mostly about -30% to -49%; also: % is scaled to controls: 0 for no effect and ±100 for the full control effect
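Secreted IL-1B measured by AlphaLISA bead assay after 16 h compound exposure of THP-1 cells; compounds (final up to 57.5 uM) added 1 h before LPS (250 ng/mL) and ATP (1.25 mM) stimulation; lower signal means less secretion.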
Numbers without * were called inactive; [ ] = dose if it differs, or a comment. Sampled rows, rich in hits. Any-hit rate of the full collection: about 6.9%. Unless noted, calls follow the shape of the dose curve; as a rule, active = well fitted curve in the direction sought with a large enough effect; inconclusive = small, poorly fitted or top-dose-only effect, or another doubt; inactive = no such curve, though single readings can be large; an effect the other way counts as inactive or inconclusive.

What do the screens show for `CC1(C)N([O])C(c2ccc(C(=O)O)cc2)=[N+]([O-])C1(C)C`?
Vif-A3G inh: 0%

What do the screens show for `CC1CN(C)C(C)(C)CC1(O)c1ccccc1` (configuration not stated)?
SW480 rerep: inconclusive; Vif-APOBEC3F blk: 5%; Giardia kill: 4; MCF10A rerep: 16µM*; Vif-A3G inh: -1%; IL1B secr inh: 1

Results for c1ccc(/N=C2\N=C(Nc3ccccn3)c3ccccc32)nc1 ?
SW480 rerep: inconclusive; Vif-APOBEC3F blk: -9%; Giardia kill: -8; MCF10A rerep: 23%; Vif-A3G inh: 1%; IL1B secr inh: 51

What do the screens show for `CCc1ccc(NP(=O)(Oc2ccccc2F)Oc2ccccc2F)cc1`?
SW480 rerep: 27%; Vif-APOBEC3F blk: 6%; Giardia kill: 8; MCF10A rerep: 22%; Vif-A3G inh: 1%; IL1B secr inh: -102*

What do the screens show for `CC(=O)O[C@@]12CO[C@@H]1C[C@H](OC1OCC(O)C(O)C1O)[C@@]1(C)C(=O)[C@H](O)C3=C(C)[C@@H](OC(=O)[C@H](O)[C@@H](NC(=O)c4ccccc4)c4ccccc4)C[C@@](O)([C@@H](OC(=O)c4ccccc4)C12)C3(C)C` (some centres not stated)?
SW480 rerep: 5.8µM*; Vif-APOBEC3F blk: -4%; Giardia kill: 12; MCF10A rerep: 0.58µM*; Vif-A3G inh: inconclusive; IL1B secr inh: 11

What do the screens show for `CCCC1(CC(C)C)C(=O)NC(=S)NC1=O`?
SW480 rerep: 0%; Vif-APOBEC3F blk: 11%; Giardia kill: -10; MCF10A rerep: -3%; Vif-A3G inh: -7%; IL1B secr inh: 10

What do the screens show for `CCCC(C)C1(CC)C(=O)NC(=O)NC1=O` (configuration not stated)?
SW480 rerep: -4%; MCF10A rerep: 3%

Results for O=C(Nc1ccccc1)C1=C[C@H](c2ccccc2)C[C@H](OCCCCO)O1 ?
SW480 rerep: 1%; Vif-APOBEC3F blk: -5%; Giardia kill: 6; MCF10A rerep: 18µM*; Vif-A3G inh: 1%; IL1B secr inh: -19

What do the screens show for `C#C[C@]1(O)CCC2C3C(=O)C=C4C(Cl)=CCC[C@]4(C)C3CC[C@@]21C` (some centres not stated)?
SW480 rerep: inconclusive; Vif-APOBEC3F blk: -1%; Giardia kill: -17; MCF10A rerep: 18µM*; Vif-A3G inh: 8%; IL1B secr inh: -90*

What do the screens show for `O=C1c2cccc3cc([N+](=O)[O-])cc(c23)C(=O)N1c1ccccc1O`?
SW480 rerep: 23%; Vif-APOBEC3F blk: inconclusive; Giardia kill: -9; MCF10A rerep: -2%; Vif-A3G inh: -10%; IL1B secr inh: 18

Results for CCOc1ccc(CN(CCc2ccc3c(c2)OCO3)Cc2cccc(Br)c2)cc1 ?
Vif-APOBEC3F blk: -2%; Vif-A3G inh: -3%

What do the screens show for `CC(C)(C)c1cc(O)ccc1O`?
SW480 rerep: inconclusive; MCF10A rerep: 30µM*

How did COc1cccc(CCNCc2cccc(C(F)(F)F)c2)c1 do in these assays?
SW480 rerep: -21%; Vif-APOBEC3F blk: 3%; Giardia kill: -17; MCF10A rerep: 12%; Vif-A3G inh: 1%; IL1B secr inh: -136*

Results for CC(C)CCNC(=O)c1c(N)n(CC2CCCO2)c2nc3ccccc3nc12 (configuration not stated) ?
SW480 rerep: 5.2µM*; Vif-APOBEC3F blk: -4%; Giardia kill: 0; MCF10A rerep: 2.3µM*; Vif-A3G inh: -1%; IL1B secr inh: inconclusive

How did Cc1cccc(CN2CCN(c3ccc(Cl)cc3)CC2)c1 do in these assays?
SW480 rerep: 3%; Vif-APOBEC3F blk: -3%; Giardia kill: 1; MCF10A rerep: -11%; Vif-A3G inh: 0%; IL1B secr inh: -1

Results for O=C1C2CC=CCC2C(=O)N1SC(Cl)(Cl)Cl (configuration not stated) ?
SW480 rerep: 6.7µM*; MCF10A rerep: 4.2µM*

What do the screens show for `CCOC(C(=O)OCCCN(CC)CC)(c1ccccc1)c1ccccc1`?
SW480 rerep: 28%; Vif-APOBEC3F blk: -14%; Giardia kill: 2; MCF10A rerep: inconclusive; Vif-A3G inh: 0%; IL1B secr inh: inconclusive

What do the screens show for `CC1OC(OC2C(O)CC(OC3C(O)CC(OC4CCC5(C)C(CCC6C5CCC5(C)C(C7=CC(=O)OC7)C(O)CC65O)C4)OC3C)OC2C)CC(O)C1O` (configuration not stated)?
SW480 rerep: 1.8µM*; Vif-APOBEC3F blk: -1%; Giardia kill: 2; MCF10A rerep: inconclusive; Vif-A3G inh: -1%; IL1B secr inh: -99*

How did CCOC(=O)[C@]12Cc3c(cc(OC)c(OC)c3OC)[C@H]1N(C)C(=O)c1ccccc12 do in these assays?
IL1B secr inh: -55*

How did Cc1ccc(C)c(CN2C(=O)c3ccccc3Sc3ccc(C(=O)N4CCC5(CC4)OCCO5)cc32)c1 do in these assays?
Vif-APOBEC3F blk: 0%; Vif-A3G inh: 4%

What do the screens show for `C=CC[C@@H](CC(=O)N(CCO)Cc1ccccc1)C(=O)NC[C@H](OC(=O)[C@@H](CC=C)CC(=O)OC(C)(C)C)c1ccccc1`?
SW480 rerep: -2%; Vif-APOBEC3F blk: 1%; Giardia kill: -16; MCF10A rerep: 41%; Vif-A3G inh: -17%; IL1B secr inh: inconclusive

Results for C=CCN1CC[C@]23c4c5ccc(O)c4OC2C(=O)CC[C@@]3(O)C1C5 (some centres not stated) ?
SW480 rerep: -2%; Vif-APOBEC3F blk: -3%; Giardia kill: 20; MCF10A rerep: -15%; Vif-A3G inh: 2%; IL1B secr inh: 4

Results for CCN1C(=O)NC(=O)/C(=C\c2cn(CC(=O)N3CCCC3)c3ccccc23)C1=O ?
SW480 rerep: 10%; Vif-APOBEC3F blk: -10%; Giardia kill: -9; MCF10A rerep: 0%; Vif-A3G inh: -7%; IL1B secr inh: 26

Results for COC(=O)[C@@H]1[C@@H]2C[C@H]3c4[nH]c5cc(OC)ccc5c4CCN3C[C@@H]2C[C@H](OC(=O)/C=C\c2cc(OC)c(OC)c(OC)c2)[C@H]1OC ?
SW480 rerep: 10%[20.6 µM]; MCF10A rerep: 11%[20.6 µM]

How did CCOC(=O)[C@]12Cc3cc(Cl)ccc3[C@H]1N(C1CCCCC1)C(=O)c1ccccc12 do in these assays?
IL1B secr inh: -114*

Results for C[C@]12CC[C@@H](O)CC1=CC(=O)C1C2CC[C@]2(C)C(=O)[C@H](O)CC12 (some centres not stated) ?
Vif-APOBEC3F blk: 0%; Vif-A3G inh: 1%; IL1B secr inh: 4

What do the screens show for `O=c1oc2ccccc2c(O)c1C(c1ccccn1)c1c(O)c2ccccc2oc1=O`?
SW480 rerep: -7%; Vif-APOBEC3F blk: -2%; Giardia kill: -10; MCF10A rerep: -3%; Vif-A3G inh: 5%; IL1B secr inh: 41

How did CCS(=O)(=O)N1N=C(c2cccc(NS(C)(=O)=O)c2)CC1c1ccccc1 (configuration not stated) do in these assays?
SW480 rerep: -7%; Vif-APOBEC3F blk: 10µM*; Giardia kill: 8; MCF10A rerep: -7%; Vif-A3G inh: 10µM*; IL1B secr inh: 4
